The record followed here is PubChem BioAssay (NCATS).

Assay [1] deals with ATP-dependent 6-phosphofructokinase (Trypanosoma brucei brucei) (UniProt O15648). Description: qHTS Assay to Find Inhibitors of T. brucei phosphofructokinase: hit validation (AID 492961).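 Note: luminescence reports ADP formed as PFK phosphorylates fructose-6-phosphate with ATP; % is set by controls: 0 for no effect and ±100 for the full control effect.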 An outline of the steps:
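Compounds titrated; %activity normalized to 0x and 1x enzyme controls, curve-fitted. Readout: ADP-Glo luminescence after 45 min room-temperature reaction of 1.25 nM PFK, 0.1 mM ATP, 0.5 mM F6P, pH 8.0.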
In general terms: In qHTS, concentration-response curves come from the screen itself.

Assay [2] in a line: qHTS profiling for inhibitors of Plasmodium falciparum proliferation (AID 504749).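 For activity, negative = inhibition: 0% = DMSO vehicle and full inhibition = artemisinin control.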 For all read-outs here: nearly all actives have a fitted effect of over 60% in size. Note: potency is the fitted concentration of half-maximal effect. The following applies: P. falciparum in erythrocytes, SYBR Green DNA, 72 h; for activity, negative = inhibition: at 28.7 µM (top of the series). An outline of the steps: (§1)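 Each compound contacts P. falciparum-infected red blood cells for 72 h at 37 C; lysis buffer (Tris, EDTA, saponin, Triton X, SYBR Green I) is added and fluorescence measured next morning; values normalized to controls.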

The subject of another assay is 3D7. The description is as above. Particulars: P. falciparum in erythrocytes, SYBR Green DNA, 72 h; series mostly up to 28.7 µM. An outline of the steps: as §1
Another assay relates to ATS189. The description is as above. Particulars: P. falciparum in erythrocytes, SYBR Green DNA, 72 h; series mostly up to 28.7 µM. An outline of the steps: as §1
For a further assay, the system named is CP185. Described as above. The following applies: P. falciparum in erythrocytes, SYBR Green DNA, 72 h; series mostly up to 28.7 µM. Summed up: as §1
A further assay relates to CP191. Described as above. Particulars: P. falciparum in erythrocytes, SYBR Green DNA, 72 h; series mostly up to 28.7 µM. Summed up: as §1
The test system of the next assay is CP192. The description is as above. The following applies: P. falciparum in erythrocytes, SYBR Green DNA, 72 h; series mostly up to 28.7 µM. Summed up: as §1
The next assay relates to CP194. The assay is described as above. Particulars: P. falciparum in erythrocytes, SYBR Green DNA, 72 h; series mostly up to 28.7 µM. An outline of the steps: as §1
A further assay has as its system CP211. The description is as above. Particulars: P. falciparum in erythrocytes, SYBR Green DNA, 72 h; series mostly up to 28.7 µM. Summed up:
as §1

The test system of a further assay is CP217. Described as above. Particulars: P. falciparum in erythrocytes, SYBR Green DNA, 72 h; series mostly up to 28.7 µM. An outline of the steps:
as §1

Another assay concerns CP238. The description is as above. The following applies: P. falciparum in erythrocytes, SYBR Green DNA, 72 h; series mostly up to 28.7 µM. An outline of the steps: as §1
The next assay has as its system CP252. The description is as above. Particulars: P. falciparum in erythrocytes, SYBR Green DNA, 72 h; series mostly up to 28.7 µM. Summed up:
as §1

The test system of a further assay is CP262. Described as above. Particulars: P. falciparum in erythrocytes, SYBR Green DNA, 72 h; series mostly up to 28.7 µM. Summed up: as §1
The test system of the next assay is CP265. The assay is described as above. The following applies: P. falciparum in erythrocytes, SYBR Green DNA, 72 h; series mostly up to 28.7 µM. An outline of the steps: as §1
Another assay has as its system CP269. The description is as above. The following applies: P. falciparum in erythrocytes, SYBR Green DNA, 72 h; series mostly up to 28.7 µM. An outline of the steps: as §1
Another assay relates to CP286. Described as above. The following applies: P. falciparum in erythrocytes, SYBR Green DNA, 72 h; series mostly up to 28.7 µM. An outline of the steps: as §1
The next assay has as its system CP329. The description is as above. The following applies: P. falciparum in erythrocytes, SYBR Green DNA, 72 h; series mostly up to 28.7 µM. Summed up: as §1
In another assay the test system is Dd2. The assay is described as above. Particulars: P. falciparum in erythrocytes, SYBR Green DNA, 72 h; series mostly up to 28.7 µM. Summed up:
as §1

For another assay, the system named is ECU. The assay is described as above. The following applies: P. falciparum in erythrocytes, SYBR Green DNA, 72 h; series mostly up to 28.7 µM. An outline of the steps:
as §1

The next assay deals with FAB9. The description is as above. The following applies: P. falciparum in erythrocytes, SYBR Green DNA, 72 h; series mostly up to 28.7 µM. An outline of the steps: as §1

Structures are written as SMILES. Inconclusive results are not listed. A number with no mark means an inactive call. The source made the active and inactive calls. Calls come from the whole dose curve; as a rule, active = well fitted curve in the direction sought with a large enough effect; inconclusive = small, poorly fitted or top-dose-only effect, or another doubt; inactive = no such curve, though single readings can be large; an effect the other way counts as inactive or inconclusive.

Sequence of ATP-dependent 6-phosphofructokinase (Trypanosoma brucei brucei) (O15648 whole entry, looked up): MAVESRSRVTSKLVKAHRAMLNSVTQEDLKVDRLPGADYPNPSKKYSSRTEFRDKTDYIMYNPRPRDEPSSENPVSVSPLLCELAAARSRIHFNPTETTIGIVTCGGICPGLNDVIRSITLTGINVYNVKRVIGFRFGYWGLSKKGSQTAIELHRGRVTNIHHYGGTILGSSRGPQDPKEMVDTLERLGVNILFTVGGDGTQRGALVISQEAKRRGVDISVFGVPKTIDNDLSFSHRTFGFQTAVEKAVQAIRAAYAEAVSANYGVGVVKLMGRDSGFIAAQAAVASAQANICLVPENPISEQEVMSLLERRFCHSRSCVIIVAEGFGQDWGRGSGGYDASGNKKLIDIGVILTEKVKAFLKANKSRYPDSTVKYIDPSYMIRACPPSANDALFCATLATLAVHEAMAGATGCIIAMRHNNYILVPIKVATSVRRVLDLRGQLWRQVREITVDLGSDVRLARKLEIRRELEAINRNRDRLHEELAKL

Consider `CC1(C)SC2[C@@H](N=CN3CCCCCC3)C(=O)N2[C@H]1C(=O)O` (some centres not stated), for which the Potency entry (in assay [1]; in the assay on 3D7; in the assay on ATS189; in the assay with CP185; in the assay with CP191; with CP192) was “inactive” in each case. Also, the Potency result with CP194, with CP211, in the assay on CP217, in the assay with CP238, in the assay with CP252 and in the assay on CP262 was “inactive” each time. Further, the Potency entry with CP265, in the assay on CP269, in the assay on CP286, in the assay on CP329, in the assay on Dd2 and in the assay with ECU was “inactive” each time. For the same compound, the Potency entry in the assay on FAB9 was “inactive”. The activity, negative = inhibition in [2] (parasite line A) is 0.0196%; in assay [2] (parasite line B), -13%.

Consider `CC1(C)O[C@@H]2C[C@H]3[C@@H]4CCC5=CC(=O)C=C[C@]5(C)[C@H]4C(O)C[C@]3(C)[C@]2(C(=O)CO)O1` (some centres not stated), for which the Potency result (in assay [1]; in the assay on 3D7; with ATS189; with CP185; in the assay on CP191; with CP192) was “inactive” throughout. In addition, the Potency entry in the assay on CP194, in the assay on CP211, with CP217, in the assay with CP238, with CP252 and in the assay with CP262 was “inactive” in each case. The Potency entry with CP265, in the assay on CP269, in the assay with CP286, in the assay with CP329 and in the assay with FAB9 was “inactive” each time. In addition, the values for the activity, negative = inhibition in assay [2] (parasite line A) and in assay [2] (parasite line B) were -12.4% and -28%, respectively.

For the compound `CC(C)(C)NC[C@H](O)CSc1nc(-c2ccc(C(N)=O)s2)cs1`, the Potency result (in [1]; in the assay with 3D7; with ATS189; in the assay on CP185; in the assay with CP191; in the assay on CP192) was “inactive” throughout. Further, the Potency result with CP194, in the assay on CP211, in the assay on CP217, with CP238, in the assay with CP252 and with CP262 was “inactive” in each case. For the same compound, the Potency result in the assay with CP265, in the assay with CP269, in the assay with CP286, with CP329, with Dd2 and in the assay with ECU was “inactive” in each case. In addition, the Potency entry with FAB9 is “inactive”. The figures for the activity, negative = inhibition in [2] (parasite line A) and in assay [2] (parasite line B) were -8.78% and -3.22%, respectively.

Take `C[C@]12C=CC(=O)N[C@@H]1CC[C@@H]1C2CC[C@]2(C)C(C(=O)Nc3cc(C(F)(F)F)ccc3C(F)(F)F)CC[C@@H]12` (some centres not stated): the Potency entry (in assay [1]; with ATS189; in the assay with CP185; in the assay on CP191; with CP192; with CP194) was “inactive” in each case. Further, the Potency result in the assay with CP211, in the assay on CP217, in the assay with CP238, in the assay on CP252, in the assay with CP262 and with CP265 was “inactive” each time. The Potency entry with CP269, in the assay on CP329, in the assay with Dd2 and with ECU was “inactive” each time. For the same compound, the activity, negative = inhibition in assay [2] (parasite line A) was -5.45%. The Potency in assay [2] (parasite line B) was 11.2 µM (active); in the assay with 3D7, 5.62 µM (active); with CP286, 6.31 µM (active).

Regarding `CC(=O)CC(c1ccccc1)C1C(=O)Oc2ccccc2C1=O` (configuration not stated), the Potency entry (in assay [1]; with 3D7; in the assay on ATS189; with CP185; in the assay with CP191; in the assay on CP192) was “inactive” each time. Moreover, the Potency entry in the assay with CP194, in the assay on CP211, in the assay with CP217, in the assay with CP238, in the assay with CP252 and in the assay with CP262 was “inactive” in each case. Besides, the Potency result with CP265, in the assay with CP269, in the assay on CP286, in the assay on CP329, in the assay with Dd2 and in the assay on ECU was “inactive” in each case. Besides, the Potency entry with FAB9 is “inactive”. Besides, the activity, negative = inhibition was 13.7% in assay [2] (parasite line A) and 9.27% in assay [2] (parasite line B).

For `COc1ccc(S(=O)(=O)N2c3ccc(Cl)cc3[C@](O)(c3ccccc3Cl)[C@@H]2C(=O)N2CCC[C@H]2C(N)=O)cc1OC`, the Potency result (in [1]; in the assay on 3D7; in the assay with ATS189; in the assay with CP185; in the assay on CP191; in the assay on CP192) was “inactive” in each case. Besides, the Potency result in the assay on CP194, in the assay with CP211, with CP217, in the assay on CP238, in the assay with CP252 and with CP262 was “inactive” in each case. Besides, the Potency result in the assay with CP265, in the assay with CP269, with CP286, with CP329, with Dd2 and with FAB9 was “inactive” each time. The activity, negative = inhibition was -28.5% in [2] (parasite line A) and -6.86% in assay [2] (parasite line B).

Take `CC1=C(c2ccc(NN=C(C#N)C#N)cc2)NNC(=O)C1`: the Potency result (in assay [1]; in the assay with 3D7; in the assay with ATS189; in the assay on CP185; in the assay with CP191; with CP192) was “inactive” in each case. The Potency entry in the assay on CP194, with CP211, with CP217, in the assay with CP238, in the assay on CP252 and in the assay with CP262 was “inactive” throughout. Besides, the Potency entry with CP265, in the assay with CP269, in the assay on CP286, in the assay with CP329, in the assay on Dd2 and with ECU was “inactive” each time. Also, in the assay with FAB9, the Potency result is “inactive”. Moreover, the results for the activity, negative = inhibition in assay [2] (parasite line A) and in [2] (parasite line B) were -7.66% and 20.7%, respectively.

With `OC[C@@H](O)C(O[C@@H]1O[C@@H](CO)[C@H](O)[C@H](O)[C@H]1O)[C@H](O)[C@@H](O)CO` (some centres not stated), the Potency entry (in [1]; in the assay on 3D7; in the assay with ATS189; with CP185; in the assay with CP191; in the assay on CP192) was “inactive” in each case. For the same compound, the Potency result with CP194, with CP211, in the assay on CP217, in the assay on CP238, in the assay with CP252 and with CP262 was “inactive” each time. Besides, the Potency entry in the assay with CP265, in the assay with CP269, in the assay with CP286, in the assay on CP329, with Dd2 and in the assay with ECU was “inactive” throughout. In addition, the Potency result in the assay with FAB9 is “inactive”. For the same compound, the activity, negative = inhibition is 12% in assay [2] (parasite line A) and 4.36% in assay [2] (parasite line B).

Take `COc1ccc(C(=O)/C(Br)=C/C(=O)O)cc1`: the Potency result (in assay [1]; in the assay with ATS189; in the assay on CP185; in the assay on CP192; with CP238; in the assay on CP252) was “inactive” in each case. Further, the Potency result in the assay on CP262, with CP265, in the assay with CP286, in the assay with CP329, in the assay with Dd2 and in the assay on FAB9 was “inactive” throughout. For the same compound, the activity, negative = inhibition in assay [2] (parasite line A) was -21.1%; in [2] (parasite line B) it was -8.61%.

As to `CC1OC(OC2C(O)CC(OC3C(O)CC(OC4CCC5(C)C(CCC6C5CCC5(C)C(C7=CC(=O)OC7)CCC65O)C4)OC3C)OC2C)CC(O)C1O` (configuration not stated), the Potency entry (in assay [1]; in the assay on ATS189; in the assay with CP185; in the assay on CP191; with CP192; with CP211) was “inactive” throughout. Besides, the Potency result in the assay on CP217, with CP238, with CP252, in the assay on CP262, in the assay with CP265 and with CP269 was “inactive” in each case. The Potency result in the assay with CP286, in the assay with CP329, in the assay on ECU and with FAB9 was “inactive” throughout. Besides, the activity, negative = inhibition in assay [2] (parasite line A) was 1.31%; in assay [2] (parasite line B), 5.82%.

For `CC(=O)OC1C([N+]2(C)CCCCC2)C[C@H]2C3CC[C@H]4C[C@H](OC(C)=O)C([N+]5(C)CCCCC5)CC4(C)C3CCC12C` (some centres not stated), the Potency result (in assay [1]; with 3D7; with ATS189; in the assay with CP185; in the assay with CP191; in the assay on CP217) was “inactive” in each case. Further, the Potency result with CP238, in the assay on CP252, with CP262, with CP265, in the assay on CP286 and in the assay on Dd2 was “inactive” in each case. Besides, the Potency entry with ECU and in the assay with FAB9 was “inactive” in each case. The activity, negative = inhibition was -25% in assay [2] (parasite line A) and 8.8% in assay [2] (parasite line B).
